# Data: PubChem BioAssay
# Where “and” joins values, the source holds several entries; their conditions need not be identical. Identical values can stand only once. More than one record can exist for a structure, and the calls need not agree. Calls of active or inactive are those of the source. Unless noted, no stated cut-off is given here; in the data, active means inhibition above about 80%; inactive means the rest.
# Columns and labels:
# [1] = galactose survival enhancers in mitochondrial complex I cybrids – cell-based, galactose medium, ATP luminescence, primary screen (AID 1645843;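 active means z-score of at least 1.8 in each of two replicates, scored against plate mean and spread of sample wells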;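 further: positive z means more ATP and so rescue of galactose-driven cybrid death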); settings: complex I mutant cybrid cells, 72 h, stronger effect = higher value
# [2] = antimalarial activity against Dd2 strain (AID 2302;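 active means growth inhibition above 50% at the single 2 µM test dose, taken to imply half-maximal potency below 2 µM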;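 further: 0% = DMSO untreated growth and 100% = chloroquine plus artemisinin killed control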); settings: P. falciparum Dd2 in RBCs, LDH growth readout, 72 h; at 2 µM; stronger effect = higher value
# [3] = human hepatoma cell viability loss – ATP luminescence, cytotoxicity control for P. falciparum antimalarial project, primary screen (AID 2303;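 active means inhibition above 50%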;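 further: 0% = DMSO wells and 100% = digitonin-killed cells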); settings: HepG2 viability, 24-48 h, at 10 µM, stronger effect = higher value
# [4] = molecular target: L-lactate dehydrogenase (Plasmodium falciparum (isolate CDC / Honduras)) (UniProt Q27743); assay: PfLDH activity inhibition – cell lysate, 3D7 strain, counter-screen for P. falciparum growth inhibition project (AID 2304; call rule not given here;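 further: 0% = vehicle and 100% = reference inhibitor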); settings: P. falciparum 3D7 crude extract, LDH APAD/NBT absorbance; at 2 µM; stronger effect = higher value
# Chain of L-lactate dehydrogenase (Plasmodium falciparum (isolate CDC / Honduras)) (Q27743 whole entry, looked up): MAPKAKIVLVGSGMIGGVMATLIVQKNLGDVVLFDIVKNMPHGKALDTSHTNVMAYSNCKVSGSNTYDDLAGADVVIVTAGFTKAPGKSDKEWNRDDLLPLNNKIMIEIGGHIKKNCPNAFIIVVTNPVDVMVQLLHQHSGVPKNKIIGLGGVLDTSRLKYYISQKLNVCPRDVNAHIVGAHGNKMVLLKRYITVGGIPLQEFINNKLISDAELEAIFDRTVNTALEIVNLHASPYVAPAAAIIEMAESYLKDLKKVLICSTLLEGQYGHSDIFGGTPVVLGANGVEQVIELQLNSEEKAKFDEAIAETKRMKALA
# [5] = inhibition of 3D7 malaria parasite growth – strain 3D7 (AID 2306; call rule not given here;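 further: 0% = DMSO wells and 100% = chloroquine plus artemisinin control wells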); settings: P. falciparum 3D7 erythrocytic growth, LDH absorbance, 72 h; at 2 µM; stronger effect = higher value
# [6] = compounds altering circadian rhythm period length – cell-based, LOPAC library, luminescence reporter (AID 2774; call rule not given here;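 further: values are relative to mean of DMSO wells on each plate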); settings: circadian reporter cells, at 7 µM, actives lie on both sides
# [7] = growth inhibition, single agent or in combination, cell-based, chromothripsis tumors, cisplatin or BGB combos (AID 1671449); settings: LFS_MB_P medulloblastoma cells;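 further: cells exposed for 96 hours; 0% = vehicle DMSO and 100% = killing by high DMSO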
# [8] = growth inhibition, single agent and combos, cell-based, chromothripsis tumors, cisplatin or BGB combos (AID 1671450); settings: HDN33 neuroblastoma cells, stronger effect = higher value;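 further: cells exposed to compound for four days; 0% = vehicle DMSO and 100% = cell killing by high DMSO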
# [9] = growth inhibition, single agents and combos, ICB984, cell-based, cisplatin or BGB combos, synergistic combos for chromothripsis tumors (AID 1671451; call rule not given here;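 further: cells exposed for 96 hours before readout; 0% = vehicle DMSO and 100% = killing by high DMSO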); settings: ICB984 medulloblastoma cells, drug combinations, stronger effect = higher value
# [10] = growth inhibition, single agents and combos, LFS_MB_1R, cell-based, cisplatin or BGB combos, synergistic combos for chromothripsis tumors (AID 1671452); settings: LFS_MB_1R medulloblastoma cells, stronger effect = higher value;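 further: cells exposed for 96 hours before readout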
# [11] = growth inhibition, single agents and combos, HTB85, cell-based, BGB or cisplatin IC20 combos, synergistic combos for chromothripsis tumors (AID 1671453); settings: HTB85 osteosarcoma cells, drug combinations, stronger effect = higher value;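 further: cells exposed for 96 hours before readout; 0% = vehicle DMSO and 100% = high DMSO killing control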
# [12] = growth inhibition, single agents and combos, CRL2098, cell-based, BGB or cisplatin IC20 combos, synergistic combos for chromothripsis tumors (AID 1671454); settings: CRL2098 osteosarcoma cells, drug combinations, stronger effect = higher value;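 further: cells exposed for 96 h before readout; 0% = vehicle DMSO and 100% = killing by high DMSO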
# [13] = growth inhibition, single agents and combos, HD-MB03, cell-based, BGB or cisplatin IC20 combos, synergistic combos for chromothripsis tumors (AID 1671455; in the data active means inhibition above about 83%;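 further: 0% = vehicle DMSO and 100% = high DMSO as cytotoxic control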); settings: HD-MB03 medulloblastoma cells, stronger effect = higher value
# [14] = growth inhibition, single agents and combos, UWB1.289, cell-based, BGB or cisplatin combos, synergistic combos for chromothripsis tumors (AID 1671456); settings: UWB1.289 ovarian carcinoma cells, stronger effect = higher value;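 further: cells exposed to compound for four days; 0% = vehicle DMSO and 100% = killing by high DMSO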
# [15] = growth inhibition, single agents and combos, LFS_MB_2R, cell-based, cisplatin combos, synergistic combos for chromothripsis tumors (AID 1671457); settings: LFS_MB_2R medulloblastoma cells, stronger effect = higher value;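 further: cells exposed to compound for four days before readout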
# [16] = growth inhibition, MDA-MB-436, cell-based, BGB or cisplatin combos, synergistic combos for chromothripsis tumors (AID 1671458; call rule not given here;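 further: cells exposed for 96 hours; 0% = vehicle DMSO and 100% = killing by high DMSO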); settings: MDA-MB-436 breast carcinoma growth inhibition, drug combinations, stronger effect = higher value
# [17] = UWB1.289_BRCA1 ovarian cancer growth, cell-based, BGB or cisplatin combinations (AID 1671459); settings: UWB1.289 BRCA1 ovarian carcinoma, drug combinations, stronger effect = higher value
# [18] = drug combination toxicity in non-malignant astrocytes – cell-based, BGB or cisplatin IC20 combos, cytotoxicity control for chromothriptic childhood tumor combination screen (AID 1671460); settings: Human astrocytes, viability inhibition, drug combinations, at 0.5 µM, stronger effect = higher value;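 further: cells exposed to compounds for 96 hours before viability readout; 0% = vehicle and 100% = killing control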
# [19] = BT084 cell growth, single and combined drugs, ICGC_MB145, cisplatin and BGB IC40 combos (AID 1671461); settings: BT084 medulloblastoma cells, drug combinations, stronger effect = higher value;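 further: cells exposed to drugs for 96 hours; 0% = vehicle DMSO and 100% = high DMSO full killing control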
# [20] = RCMB18 cell growth, single agent and combined, cisplatin and BGB IC40 combos (AID 1671462); settings: RCMB18 medulloblastoma cells, stronger effect = higher value;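 further: cells exposed to compound for four days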
# [21] = CRL1545 cell growth, single agent and combined, cisplatin and BGB IC20 combos (AID 1671464); settings: CRL1545 osteosarcoma cells, stronger effect = higher value;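 further: cells exposed to compound for 96 hours before readout; 0% = vehicle DMSO and 100% = high DMSO killing control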
# [22] = measured here: combination with BGB IC40, at 0.05 µM
# [23] = measured here: with BGB IC20 combination, at 0.5 µM
# [24] = measured here: with cisplatin IC20 combination, at 0.5 µM
# [25] = measured here: combination with cisplatin, at 0.5 µM
# [26] = measured here: combination with cisplatin, at 5 µM
smiles,measurement,setting,value
COc1ccc(CN2CCN(C)C(CCO)C2)c(OC)c1OC (configuration not stated),z-score,[1],-0.21 (inactive)
Cc1ccc(C[C@H](C)NC[C@H](O)c2cccc(C(F)(F)F)c2)cc1,growth inhibition,[2],54% (active)
same,inhibition,[3],5% (inactive)
same,inhibition,[4],-1% (inactive)
same,growth inhibition,[5],100% (active)
CC(CCCC(C)(C)O)NC(C)Cc1ccccc1F (configuration not stated),z-score,[1],-0.515 (inactive)
C=CCN1CCC2(C)c3cc(O)ccc3CC1C2C (configuration not stated),period change,[6],-0.18 h (inactive)
COC(=O)/C=C/c1ccc(CC(C)NCC(O)c2cccc(C(F)(F)F)c2)cc1 (configuration not stated),growth inhibition,[2],96% (active)
same,inhibition,[3],16% (inactive)
same,inhibition,[4],0% (inactive)
same,growth inhibition,[5],97% (active)
C=CCN1CCC2(C)c3cc(O)ccc3CC1[C@@H]2C (some centres not stated),period change,[6],-0.025 h (inactive)
CCN1C[C@]2(C)CC[C@H](O)[C@@]34C5C[C@@H]6[C@@H](OC)C[C@@](O)(C5[C@H]6O)[C@@H](CC23)C14 (some centres not stated),period change,[6],0.055 h (inactive)
CN1C[C@@H](CS(=O)(=O)N(C)C)C[C@@H]2c3cccc4c3c(cn4C)C[C@H]21,period change,[6],-0.105 h (inactive)
CCC1(O)C(=O)OCc2c1cc1n(c2=O)Cc2cc3ccccc3nc2-1 (configuration not stated),inhibition,"[7]; at 0.5 µM, stronger effect = higher value",88.2% (active) and 9.86% (inactive)
same,inhibition,"[7]; measured here: combination with BGB IC20, at 0.005 µM",-1.21% and 5.58%
same,inhibition,"[7]; measured here: combination with BGB IC40, at 0.005 µM",-28.3% and -33.2%
same,inhibition,[7]; [22],-15.4% and -14.9%
same,inhibition,"[7]; measured here: combination with cisplatin, at 0.5 µM, stronger effect = higher value",109% and 46.9%
same,inhibition,"[7]; measured here: combination with cisplatin, at 5 µM, stronger effect = higher value",81.5% and 87.5%
same,inhibition,"[8]; BGB combo, at 5 µM",91.9% and 99.2%
same,inhibition,[8]; at 0.5 µM,76.6% (inactive) and 90.4% (active)
same,inhibition,"[8]; cisplatin combo, at 5 µM",89.8% and 99.4%
same,inhibition,[8]; [23],83.3% and 91.4%
same,inhibition,[8]; [24],71% and 86.5%
same,inhibition,"[8]; single agent, at 5 µM",93% and 99%
same,inhibition,"[9]; BGB IC20 combo, at 0.005 µM",-14.4% and -0.816%
same,inhibition,"[9]; BGB IC40 combo, at 0.005 µM",10.1% and 28.9%
same,inhibition,"[9]; BGB IC40 combo, at 0.05 µM",90.9% and 90.2%
same,inhibition,[9]; at 0.5 µM,0.67% (inactive) and -18.7% (inactive)
same,inhibition,"[9]; cisplatin combo, at 0.05 µM",90.9% and 89.8%
same,inhibition,"[9]; cisplatin combo, at 0.5 µM",8.68% and -15.9%
same,inhibition,"[9]; cisplatin combo, at 5 µM",-16.2% and -24.5%
same,inhibition,"[9]; measured here: 5 uM single agent, at 5 µM",-7.75% and -12.5%
same,inhibition,[10]; at 0.5 µM,18.3% (inactive) and 58.5% (inactive)
same,inhibition,[10]; [22],-2.41% and -26.5%
same,inhibition,[10]; [25],67.3% and 77.9%
same,inhibition,[10]; [26],84.7% and 77.9%
same,inhibition,[11]; at 0.5 µM,87% (active) and 98.3% (active)
same,inhibition,"[11]; measured here: with BGB IC20, at 0.5 µM",83.6% and 98.1%
same,inhibition,"[11]; measured here: with BGB IC20, at 5 µM",99.4% and 98.2%
same,inhibition,"[11]; measured here: with cisplatin IC20, at 0.5 µM",89.5% and 97.8%
same,inhibition,"[11]; measured here: with cisplatin IC20, at 5 µM",99.8% and 99.6%
same,inhibition,"[11]; single agent, at 5 µM",99.8%
same,inhibition,[12]; at 0.5 µM,61.8% (inactive) and 62.7% (inactive)
same,inhibition,"[12]; measured here: combination with BGB at IC20, at 0.5 µM",62.5% and 76.9%
same,inhibition,"[12]; measured here: combination with cisplatin at IC20, at 0.5 µM",58% and 56.3%
same,inhibition,[13]; at 0.5 µM,97.5% (active) and 99.2% (active)
same,inhibition,"[13]; measured here: combo with BGB at IC20, at 0.5 µM",96.5% and 99.2%
same,inhibition,"[13]; measured here: combo with cisplatin at IC20, at 0.5 µM",97.2% and 99.2%
same,inhibition,[14]; at 0.5 µM,66.6% (inactive) and 83.3% (active)
same,inhibition,"[14]; measured here: inhibition with BGB combination, at 0.05 µM",12.6% and 11.7%
same,inhibition,"[14]; measured here: inhibition with cisplatin combination, at 0.05 µM",11.3% and 20.8%
same,inhibition,[15]; at 0.5 µM,7.34% (inactive) and -4.41% (inactive)
same,inhibition,[15]; [25],19% and 21%
same,inhibition,[15]; [26],76.3% and 69.2%
same,inhibition,[16]; at 0.5 µM,54.1% (inactive) and 72% (inactive)
same,inhibition,"[16]; measured here: BGB combination, at 0.5 µM",51.4% and 63.7%
same,inhibition,"[16]; measured here: BGB combination, at 5 µM",74.8% and 70.3%
same,inhibition,"[16]; measured here: cisplatin combination, at 0.5 µM",45.3% and 73.5%
same,inhibition,"[16]; measured here: cisplatin combination, at 5 µM",82.3% and 82.8%
same,inhibition,"[17]; BGB combination, concentration series, at 5 µM",99.4% and 98.3%
same,inhibition,[17]; at 0.5 µM,67.6% (inactive) and 90.7% (active)
same,inhibition,"[17]; cisplatin combination, concentration series, at 5 µM",118% and 106%
same,inhibition,[18],60.8% (inactive) and 77.6% (inactive)
same,inhibition,[18]; measured here: combo with BGB IC20,60.1% and 81.6%
same,inhibition,[18]; measured here: combo with cisplatin IC20,47.8% and 70.6%
same,inhibition,[19]; at 0.5 µM,14.3% (inactive) and 17% (inactive)
same,inhibition,"[19]; cisplatin combination, at 0.5 µM",23.6% and 35.1%
same,inhibition,"[19]; cisplatin combination, at 5 µM",44.9% and 40.2%
same,inhibition,"[19]; measured here: BGB IC40 combination 0.05 uM, at 0.05 µM",23.9% and 38.2%
same,inhibition,"[19]; single agent, at 5 µM",-2.08% and -14.2%
same,inhibition,[20]; at 0.5 µM,7.46% (inactive) and 14.2% (inactive)
same,inhibition,"[20]; cisplatin combo, at 5 µM",72.3% and 80.4%
same,inhibition,"[20]; measured here: BGB IC40 combination, at 0.05 µM",5.45% and -12%
same,inhibition,[20]; [25],49.2% and 53.3%
same,inhibition,"[20]; single agent, at 5 µM",23.3% and 47.8%
same,inhibition,[21]; at 0.5 µM,54% (inactive) and 96.2% (active)
same,inhibition,[21]; [23],77.9% and 98.4%
same,inhibition,[21]; [24],42.1% and 95.1%
same,inhibition,"[21]; single agent, at 0.05 µM",32% and 28.6%
same,inhibition,"[21]; single agent, at 5 µM",99.8% and 99.9%
